Measured values as given in the supplement of paper PMC9262897, “Low-cost anti-mycobacterial drug discovery using engineered E. coli” (Nature Communications, 2022).
Counter-ions that a name gives are not always drawn. ± gives the standard deviation of the averaged measurements.

How the values were obtained:
Assay in all cases: growth (OD600 after 10 h); higher = more growth (less inhibition)
[1] = test system: E. coli TESEC Alr+ wild-type control; conditions: compound 0.1 mM; raw OD600 reference: median of DMSO wells 0.241, cell-free background 0.041
Experimental: (§1)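 TESEC Mtb Alr E. coli, or the Alr+ wild-type control, in 384-well plates with Prestwick library compounds at 0.1 mM and 1% DMSO, across arabinose induction levels of 1E3 to 1E7 nM. Growth is read as OD600 after 10 h at 37 °C in triplicate biological replicates.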

E. coli TESEC Mtb Alr [2] = conditions: compound 0.1 mM
Experimental: as §1

E. coli TESEC Mtb Asd = conditions: compound 0.1 mM
Experimental: (§2)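 TESEC E. coli strains in which the native enzyme is deleted and replaced by arabinose-inducible Mtb Asd, DapB, CysH or TrpD, each grown in its selective medium. Strains were screened against the Prestwick library at 0.1 mM and 1% DMSO in 384-well format at low and high arabinose induction. Growth is read as OD600 after 10 h in triplicate.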

E. coli TESEC Mtb DapB = conditions: compound 0.1 mM
Experimental: as §2

[3] = test system: E. coli TESEC Alr+ wild-type control; conditions: compound 0.1 mM; raw OD600 reference: median of DMSO wells 0.49, cell-free background 0.052
Experimental: (§3)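 TESEC Mtb Alr E. coli (ΔaraC ΔtolC ΔentC Δalr ΔdadX, arabinose-inducible Mtb Alr) or the Alr+ wild-type control strain, grown in defined M9-fructose medium without D-alanine in 96-well plates with Prestwick library compounds at 0.1 mM and 1% DMSO. Low Alr induction is 0.1 µM arabinose and high induction is 10 mM arabinose.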

E. coli TESEC Mtb Alr [4] = conditions: compound 0.1 mM; remark: listed apart in the source
Experimental: as §3

[5] = arabinose 1000 nM, raw OD600 reference: median of DMSO wells 0.294, cell-free background 0.041
[6] = arabinose 10000 nM, raw OD600 reference: median of DMSO wells 0.264, cell-free background 0.041
[7] = arabinose 100000 nM, raw OD600 reference: median of DMSO wells 0.201, cell-free background 0.041
[8] = arabinose 1000000 nM, raw OD600 reference: median of DMSO wells 0.193, cell-free background 0.041
[9] = arabinose 10000000 nM, raw OD600 reference: median of DMSO wells 0.146, cell-free background 0.041
[10] = arabinose induction (level): High, raw OD600 reference: median of DMSO wells 0.331, cell-free background 0.041
[11] = arabinose induction (level): Low, raw OD600 reference: median of DMSO wells 0.417, cell-free background 0.041
[12] = arabinose induction (level): High, raw OD600 reference: median of DMSO wells […], cell-free background 0.041
[13] = arabinose induction (level): Low, raw OD600 reference: median of DMSO wells 0.227, cell-free background 0.041
[14] = arabinose 100 nM, raw OD600 reference: median of DMSO wells 0.413, cell-free background 0.052
[15] = arabinose 10000000 nM, raw OD600 reference: median of DMSO wells […], cell-free background 0.052

Compound | growth [1] | growth (E. coli TESEC Mtb Alr [2]; [5]) | growth (E. coli TESEC Mtb Alr [2]; [6]) | growth (E. coli TESEC Mtb Alr [2]; [7]) | growth (E. coli TESEC Mtb Alr [2]; [8]) | growth (E. coli TESEC Mtb Alr [2]; [9]) | growth (E. coli TESEC Mtb Asd; [10]) | growth (E. coli TESEC Mtb Asd; [11]) | growth (E. coli TESEC Mtb DapB; [12]) | growth (E. coli TESEC Mtb DapB; [13]) | growth [3] | growth (E. coli TESEC Mtb Alr [4]; [14]) | growth (E. coli TESEC Mtb Alr [4]; [15])
CN1CCC(=C2c3ccccc3CC(=O)c3sccc32)CC1 [Ketotifen fumarate] | 0.196 ± 0.0062 | 0.254 ± 0.0091 | 0.246 ± 0.01 | 0.206 ± 0.032 | 0.131 ± 0.0024 | 0.143 ± 0.0042 | 0.198 ± 0.036 | 0.39 ± 0.042 | 0.239 ± 0.043 | 0.217 ± 0.02 | 0.54 ± 0.048 | 0.405 ± 0.0086 | 0.303 ± 0.017
Clc1ccc(C(Cn2ccnc2)OCc2csc3c(Cl)cccc23)c(Cl)c1 (configuration not stated) [Sertaconazole nitrate] | 0.0563 ± 0.0014 | 0.0558 ± 0.0094 | 0.07 ± 0.0042 | 0.057 ± 0.0028 | 0.06457 ± 0.00042 | 0.0588 ± 0.0084 | 0.0594 ± 0.0039 | 0.0635 ± 0.0047 | 0.0687 ± 0.0033 | 0.0671 ± 0.0089 | 0.129 ± 0.036 | 0.12 ± 0.024 | 0.123 ± 0.0052
COc1cccc2c1C(=O)c1c(O)c3c(c(O)c1C2=O)C[C@@](O)(C(=O)CO)C[C@@H]3O[C@H]1C[C@H](N)[C@@H](O)[C@H](C)O1 [Epirubicin hydrochloride] | 0.04433 ± 0.00032 | 0.0453 ± 0.0011 | 0.04623 ± 0.00032 | 0.0469 ± 0.0005 | 0.0457 ± 0.00068 | 0.0453 ± 0.0005 | 0.068 ± 0.0071 | 0.0576 ± 0.0035 | 0.0567 ± 0.0034 | 0.0562 ± 0.0015 | 0.0592 ± 0.0032 | 0.0587 ± 0.0013 | 0.0582 ± 0.00053
C=C[C@H]1CN2CC[C@H]1C[C@@H]2[C@@H](O)c1ccnc2ccc(OC)cc12 [Quinidine hydrochloride monohydrate] | 0.22 ± 0.004 | 0.28 ± 0.019 | 0.265 ± 0.01 | 0.181 ± 0.0089 | 0.138 ± 0.0072 | 0.144 ± 0.0058 | 0.239 ± 0.04 | 0.412 ± 0.012 | 0.198 ± 0.0064 | 0.229 ± 0.034 | 0.483 ± 0.07 | 0.4326 ± 0.004 | 0.356 ± 0.0089
COc1cnc(NS(=O)(=O)c2ccc(N)cc2)nc1 [Sulfameter] | 0.242 ± 0.0095 | 0.283 ± 0.0042 | 0.239 ± 0.011 | 0.218 ± 0.029 | 0.158 ± 0.0061 | 0.143 ± 0.0066 | 0.442 ± 0.039 | 0.399 ± 0.024 | 0.207 ± 0.027 | 0.243 ± 0.0072 | 0.516 ± 0.12 | 0.407 ± 0.021 | 0.336 ± 0.0042
Clc1ccc(C(Cn2ccnc2)OCc2ccsc2Cl)c(Cl)c1 (configuration not stated) [Tioconazole] | 0.04147 ± 0.00032 | 0.0412 ± 0.0011 | 0.0461 ± 0.00071 | 0.04173 ± 0.00029 | 0.0443 ± 0.00052 | 0.04223 ± 0.00035 | 0.0476 ± 0.0011 | 0.0482 ± 0.0016 | 0.0486 ± 0.00086 | 0.0575 ± 0.017 | 0.0501 ± 0.00075 | 0.0561 ± 0.0097 | 0.051 ± 0.00017
O=C1c2cccc3c2[C@H](CCC3)CN1[C@@H]1CN2CCC1CC2 [Palonosetron hydrochloride] | 0.212 ± 0.017 | 0.281 ± 0.0041 | 0.263 ± 0.013 | 0.177 ± 0.01 | 0.165 ± 0.0085 | 0.151 ± 0.0037 | 0.267 ± 0.049 | 0.279 ± 0.045 | 0.198 ± 0.0067 | 0.235 ± 0.02 | 0.601 ± 0.042 | 0.417 ± 0.011 | 0.307 ± 0.022
C#CCN(C)Cc1ccccc1 [Pargyline hydrochloride] | 0.25 ± 0.0048 | 0.291 ± 0.0091 | 0.278 ± 0.0057 | 0.206 ± 0.02 | 0.19 ± 0.0033 | 0.142 ± 0.0058 | 0.34 ± 0.035 | 0.429 ± 0.047 | 0.177 ± 0.0081 | 0.194 ± 0.0055 | 0.516 ± 0.11 | 0.412 ± 0.0092 | 0.357 ± 0.007
CC(=O)Oc1cccc2c1C(=O)c1c(OC(C)=O)cc(C(=O)O)cc1C2=O [Diacerein] | 0.122 ± 0.0032 | 0.136 ± 0.011 | 0.161 ± 0.0033 | 0.0638 ± 0.0022 | 0.0904 ± 0.0041 | 0.0642 ± 0.005 | 0.224 ± 0.019 | 0.348 ± 0.045 | 0.208 ± 0.019 | 0.23 ± 0.015 | 0.087 ± 0.0013 | 0.0492 ± 0.00056 | 0.0619 ± 0.0035
Nc1nc(F)nc2c1ncn2[C@@H]1O[C@H](CO)[C@@H](O)[C@@H]1O [Fludarabine] | 0.207 ± 0.0038 | 0.216 ± 0.0082 | 0.241 ± 0.0025 | 0.168 ± 0.011 | 0.185 ± 0.0037 | 0.133 ± 0.0056 | 0.272 ± 0.031 | 0.222 ± 0.035 | 0.168 ± 0.014 | 0.194 ± 0.028 | 0.626 ± 0.044 | 0.411 ± 0.0067 | 0.31 ± 0.004
CCN(CCO)CCCC(C)Nc1ccnc2cc(Cl)ccc12 (configuration not stated) [Hydroxychloroquine sulfate] | 0.228 ± 0.0034 | 0.282 ± 0.011 | 0.27 ± 0.0028 | 0.19 ± 0.015 | 0.1939 ± 0.0019 | 0.147 ± 0.0019 | 0.265 ± 0.052 | 0.352 ± 0.013 | 0.198 ± 0.0048 | 0.24 ± 0.04 | 0.54 ± 0.024 | 0.405 ± 0.01 | 0.354 ± 0.017
C[C@@H]1C[C@H]2[C@@H]3C[C@H](F)C4=CC(=O)C=C[C@]4(C)[C@@]3(F)[C@@H](O)C[C@]2(C)[C@@]1(O)C(=O)CO [Flumethasone] | 0.212 ± 0.0028 | 0.275 ± 0.013 | 0.256 ± 0.0067 | 0.188 ± 0.0075 | 0.154 ± 0.0069 | 0.127 ± 0.0043 | 0.231 ± 0.007 | 0.429 ± 0.022 | 0.193 ± 0.011 | 0.229 ± 0.014 | 0.543 ± 0.0085 | 0.402 ± 0.0073 | 0.307 ± 0.013
CCCCCCCCNC(C)C(O)c1ccc(SC(C)C)cc1 (configuration not stated) [Suloctidil] | 0.0763 ± 0.037 | 0.0398 ± 0.0011 | 0.0405 ± 0.00085 | 0.0403 ± 0.00044 | 0.0856 ± 0.078 | 0.0896 ± 0.085 | 0.191 ± 0.016 | 0.162 ± 0.074 | 0.153 ± 0.023 | 0.189 ± 0.019 | 0.0529 ± 0.0091 | 0.0587 ± 0.0041 | 0.0516 ± 0.00081
Nc1ccn([C@@H]2CS[C@H](CO)O2)c(=O)n1 [Lamivudine] | 0.239 ± 0.0031 | 0.292 ± 0.011 | 0.262 ± 0.0097 | 0.211 ± 0.037 | 0.209 ± 0.0042 | 0.144 ± 0.0079 | 0.353 ± 0.0047 | 0.425 ± 0.021 | 0.18 ± 0.013 | 0.207 ± 0.016 | 0.563 ± 0.13 | 0.407 ± 0.0069 | 0.357 ± 0.0056
